# Laboratory results: PubChem BioAssay
# What was measured:
# [1] = test system: Human papillomavirus type 1a protein E7 (residues 44-93); assay: HPV1a E7 fragment binders on microarrays, primary screen, biochemical, small-molecule microarray, residues 44-93, 635 nm fluorescence (AID 1108); conditions: small-molecule microarray binding, fluorescence 635 nm; higher = more signal;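 further: E7 fragment applied at 1 µg/mL in TBST for 1 h at 4 C; score combines spot fluorescence with its signal to noise ratio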
# [2] = modulators of HCV replicon luciferase signal, primary screen, HCV replication inhibitor project, Huh7 cells, luciferase reporter (AID 1109); conditions: 48 h, higher = more signal;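 further: huh7 hepatoma cells harbouring a luciferase neomycin HCV replicon reporter; luciferase luminescence as measure of HCV replicon replication; test concentration not given here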
# [3] = target: Left-right determination factor 2 (Homo sapiens) (UniProt O00292); assay: LEFTY2 binders on small-molecule microarrays, primary screen, biochemical, small-molecule microarray, 635 nm fluorescence scan (AID 1110); conditions: LEFTY2 binding, higher = more signal
# [4] = target: Calmodulin-1 (Homo sapiens) (UniProt P0DP23); assay: CALM1 binders on microarrays, EGTA buffer, profiling panel, biochemical, small-molecule microarray, Cy5-labelled CALM1 (AID 1111); conditions: Cy5-CALM1 binding fluorescence, higher = more signal;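 further: labelled calmodulin applied in Tris saline Tween buffer holding calcium plus EGTA and DTT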
# [5] = target: Calmodulin-1 (Homo sapiens) (UniProt P0DP23); assay: calcium-bound CALM1 binders on microarrays, profiling panel, artefact control for SMM control-protein annotation, biochemical, small-molecule microarray, Cy5-labelled CALM1, plus calcium (AID 1112); conditions: Cy5-CALM1 binding fluorescence, higher = more signal;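 further: score merges spot fluorescence with signal to noise from triplicate slides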
# [6] = small-molecule microarray binders of probe aWnt5a, primary screen, biochemical, biotinylated probe, 635/667 nm fluorescence (AID 1113); conditions: higher = more signal;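 further: score merges 667 nm fluorescence intensity with signal-to-noise per printed feature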
# [7] = small-molecule microarray binders of probe aShh, primary screen, biochemical, biotinylated probe, 635/667 nm fluorescence (AID 1114); conditions: higher = more signal;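 further: probe is biotin-labelled aShh protein from a stem cell growth factor screen; measures binding of labelled protein to compounds printed on the slide; score merges feature fluorescence at 667 nm with signal-to-noise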
# [8] = small-molecule microarray binders of probe aNog, primary screen, biochemical, biotinylated probe, 635/667 nm fluorescence (AID 1115); conditions: higher = more signal;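 further: probe is biotinylated aNog protein used at 0.15 µg/mL for 1 h at 4 C; z-score combines 667 nm fluorescence of each spot with its signal to noise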
# [9] = target: Torsin-1A-interacting protein 1 (Homo sapiens) (UniProt Q5JTV8); assay: LAP1 binders from COS7 cell lysate, primary screen, small-molecule microarray, 635/667 nm fluorescence (AID 1116); conditions: COS7-hLAP1 lysate binding, 635 nm fluorescence, higher = more signal
# [10] = target: Alpha-bungarotoxin (Bungarus multicinctus) (UniProt P60615); assay: alpha-bungarotoxin binders on microarray, profiling panel, artefact control for SMM control protein annotation, biochemical, small-molecule microarray, Alexa647 label, 635/667 nm fluorescence (AID 1117); conditions: alpha-BTX-A647 binding fluorescence, higher = more signal
# Chain of Alpha-bungarotoxin (Bungarus multicinctus) (P60615 whole entry, looked up): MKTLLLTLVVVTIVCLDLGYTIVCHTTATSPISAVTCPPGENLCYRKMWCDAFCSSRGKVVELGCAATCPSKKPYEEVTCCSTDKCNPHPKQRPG
# Chain of Left-right determination factor 2 (Homo sapiens) (O00292 whole entry, looked up): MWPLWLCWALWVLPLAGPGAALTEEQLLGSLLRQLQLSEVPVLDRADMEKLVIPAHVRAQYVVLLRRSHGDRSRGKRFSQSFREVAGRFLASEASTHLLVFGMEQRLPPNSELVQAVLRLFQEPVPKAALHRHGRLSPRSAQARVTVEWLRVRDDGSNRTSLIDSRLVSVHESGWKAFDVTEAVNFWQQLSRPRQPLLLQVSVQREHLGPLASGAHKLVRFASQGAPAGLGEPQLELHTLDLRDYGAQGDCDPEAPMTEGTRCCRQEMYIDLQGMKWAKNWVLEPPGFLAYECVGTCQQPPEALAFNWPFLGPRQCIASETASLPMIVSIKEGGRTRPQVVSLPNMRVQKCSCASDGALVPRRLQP
# Chain of Torsin-1A-interacting protein 1 (Homo sapiens) (Q5JTV8 whole entry, looked up): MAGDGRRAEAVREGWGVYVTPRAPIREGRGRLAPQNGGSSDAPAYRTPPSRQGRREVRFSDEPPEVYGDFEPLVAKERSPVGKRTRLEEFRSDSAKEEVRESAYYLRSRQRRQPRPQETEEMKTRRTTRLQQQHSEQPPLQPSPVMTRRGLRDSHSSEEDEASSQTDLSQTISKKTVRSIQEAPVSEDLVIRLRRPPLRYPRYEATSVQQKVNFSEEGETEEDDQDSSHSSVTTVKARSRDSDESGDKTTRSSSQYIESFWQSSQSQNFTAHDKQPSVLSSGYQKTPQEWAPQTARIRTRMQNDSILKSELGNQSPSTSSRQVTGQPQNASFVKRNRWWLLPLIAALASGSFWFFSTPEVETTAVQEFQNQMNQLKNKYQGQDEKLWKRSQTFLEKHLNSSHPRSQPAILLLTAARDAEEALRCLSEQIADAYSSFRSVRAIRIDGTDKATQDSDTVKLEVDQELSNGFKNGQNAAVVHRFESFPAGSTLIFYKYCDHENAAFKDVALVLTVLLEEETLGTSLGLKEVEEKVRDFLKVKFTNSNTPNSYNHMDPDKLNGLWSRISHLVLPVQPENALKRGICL
Compound,composite z-score [1],z-score [2],composite z-score [3],composite z-score [4],composite z-score [5],composite z-score [6],composite z-score [7],composite z-score [8],composite z-score [9],composite z-score [10]
COC(=O)c1ccc(C23CC2(C(NP(=O)(c2ccccc2)c2ccccc2)c2ccccc2)C3)cc1 (stereo not given),1.31,-1.17,-0.0656,2.35,0.696,0.195,0.484,-0.708,2.58,1.38
O=C(CS)NCCCCCCNC(=O)[C@@H]1C[C@@H]2C(=O)N3CCC[C@H]3C(=O)N2[C@@H]1c1ccc(O)cc1,1.41,-0.695,-0.793,0.347,0.0689,0.0868,-0.0146,-0.264,1.35,0.139
O=c1cccc(CCc2ccccc2)o1,0.744,0.237,0.103,-0.408,-0.262,-0.118,0.0952,-0.0827,-0.684,1.04
C=CCOC(=O)[C@H]1[C@@H]2C(=O)O[C@@H](c3ccccc3)[C@@H](c3ccccc3)N2[C@@H](c2ccc(OCCOC(=O)[C@@H]3C[C@@H]4C(=O)NCC(=O)N4[C@@H]3c3ccc(O)cc3)cc2)[C@]12C(=O)Nc1ccccc12,0.919,-1.34,0.733,0.325,0.0637,-0.0573,-0.0192,-0.0216,0.609,-0.195
COc1ccc(CCNC(=O)[C@@H]2c3ccccc3C(=O)N(Cc3ccc(OC(F)(F)F)cc3)[C@H]2c2ccc(CO)cc2)cc1,1.38,-1.81,-0.264,0.107,-0.12,-0.146,-0.147,0.28,1,-0.0177
Cc1ccccc1C(O)C1C=CC2C(=O)N(C)C(=O)C2N1N1CCCCC1 (stereo not given),1.05,-0.18,0.163,0.8,0.413,0.0403,0.254,1.72,1.65,1.04
CC(C)c1ccc(NN2C(C(O)c3c(F)cccc3Cl)C=CC3C(=O)N(c4ccccc4)C(=O)C32)cc1 (stereo not given),1.23,-0.242,0.0094,1.88,0.98,0.136,1.38,1.94,0.47,1.81
COc1cc(CO)ccc1OC(C)=O,0.464,-0.147,0.388,0.0543,-0.267,0.127,0.0815,-0.0615,0.47,0.298
COCCOC(=O)N1C(=O)[C@@]2(c3cc(C#CCC(C(=O)OC)C(=O)OC)ccc31)[C@H](c1ccccc1OCCO)N1[C@H](c3ccccc3)[C@H](c3ccccc3)OC(=O)[C@H]1[C@@H]2C(N)=O,0.22,-2.2,0.32,1.25,0.648,0.027,-0.0055,0.141,1.21,2.37
CCCCC=C[C@@H](NC(=O)c1cccs1)c1ccccc1,0.861,-2.74,-0.286,0.524,0.906,-0.124,0.166,-0.269,0.159,0.748
O=C(CS)NCCCCCCNC(=O)[C@H]1C[C@H]2C(=O)NCC(=O)N2[C@H]1c1ccc(O)cc1,-0.175,-0.344,-0.571,-0.156,0.802,-0.171,-0.286,-0.379,-0.633,0.136
CN1C(=O)C2C(C1=O)C1C=C(CCCO)C2C(c2cccs2)N1C (stereo not given),0.0537,-0.999,-0.676,0.203,0.451,-0.0462,0.469,-0.395,-0.646,-0.513
C=CCOC(=O)[C@@H]1[C@H]2C(=O)O[C@H](c3ccccc3)[C@H](c3ccccc3)N2[C@H](c2ccc(OCCOC(=O)[C@@H]3C[C@@H]4C(=O)NCC(=O)N4[C@@H]3c3cccc(OCCO)c3)cc2)[C@@]12C(=O)Nc1ccc(I)cc12,1.43,-1.54,0.949,0.689,-0.0508,-0.0735,-0.043,1.07,-1.86,1.75
CCN(CC)c1ccc(N2CC=CC34O[C@@H]5C=CCCOC(=O)C5[C@H]3C(=O)N(CCCCCO)[C@@H]4C2=O)cc1 (stereo not given in full),-0.668,0.348,-0.48,-1.15,-1.45,-0.0721,0.0756,-0.025,1.04,-0.66
CCOC(=O)C[C@H]1[C@H](OC(=O)c2ccccc2-c2ccccc2)[C@@H](NC(=O)c2ccc3ccccc3c2)c2cc(OCCCO)ccc2N1C(=O)c1ccc2ccccc2n1,1.12,-1.08,0.043,0.0796,-0.122,-0.0441,-0.214,-0.364,0.4,0.164
CO[C@H]1O[C@H](CO)[C@@H](OC(=O)Nc2ccc3c(c2)OCO3)[C@H](OC(=O)Nc2ccccc2)[C@H]1OC(=O)Nc1ccccc1,1.5,-3.44,0.0544,1.36,-0.905,-0.0519,0.275,0.909,1.47,1.74
C=CCNC(=O)[C@@H]1[C@H]2C(=O)O[C@H](c3ccccc3)[C@H](c3ccccc3)N2[C@H](c2ccccc2OCCO)[C@@]12C(=O)Nc1ccc(C#CC3=CCCCC3)cc12,1.41,-3.27,0.604,1.09,0.17,-0.0523,0.0611,-0.278,0.668,1.24

Compound,composite z-score [1],z-score [2],composite z-score [3],composite z-score [4],composite z-score [5],composite z-score [6],composite z-score [7],composite z-score [8],composite z-score [9],composite z-score [10]
O=C/C=C/c1ccc(Cl)cc1,-1.74,-0.482,0.163,-0.925,-0.0367,-0.0846,-0.147,-0.426,-0.381,0.0933
CO[C@H]1O[C@H](CO)[C@@H](OC(=O)Nc2ccc(Oc3ccccc3)cc2)[C@H](OC(=O)Nc2ccccc2)[C@H]1OC(=O)Nc1ccccc1,0.838,-2.88,0.62,1.26,-0.278,0.143,-0.0789,0.149,1.2,1.8
O=C(OCCF)C1=CCC(c2cccc(Cl)c2)O1 (stereo not given),0.628,-0.0162,0.15,0.0307,0.164,-0.169,-0.0769,-0.0784,1.53,0.775
COc1ccc(C#Cc2ccc3c(c2)[C@]2(C(=O)N3)[C@H](c3ccc(O)cc3)N3[C@H](c4ccccc4)[C@H](c4ccccc4)OC(=O)[C@H]3[C@@H]2C(=O)N2CCCCCCC2)cc1,1.33,-1.01,1.07,2.7,1.41,0.754,2.15,2.75,4.61,1.83
COCCOC(=O)N1C(=O)[C@@]2(c3cc(C#CCNC(N)=O)ccc31)[C@H](c1ccccc1OCCO)N1[C@H](c3ccccc3)[C@H](c3ccccc3)OC(=O)[C@H]1[C@@H]2C(N)=O,1.18,-0.733,0.54,0.451,0.664,0.0253,-0.229,-0.314,-0.0837,1.18
CC1=C2[C@@H](CCc3ccccc3)OB(O)C[C@@H]2n2c(=O)n(-c3ccccc3)c(=O)n2C1,0.352,-1.23,0.664,0.177,-0.878,-0.096,0.133,-0.198,0.543,-0.027
N[C@@H](Cc1ccccc1)Cn1cc(-c2ccccc2)nn1,0.18,-0.65,-0.339,-0.197,-0.574,-0.027,-0.206,-0.329,0.119,0.588
COC(=O)[C@@]1(Cc2ccc(F)cc2)[C@H]2c3cc(C(=O)N(C)C)n(CCc4ccccn4)c3C[C@H]2CN1C(=O)c1ccccc1,1.39,-0.72,0.384,-0.012,-0.47,1.12,-0.394,0.796,0.468,0.292
COCCOC(=O)N1C(=O)[C@@]2(c3cc(C#CC4(O)CCCCCC4)ccc31)[C@H](C(=O)N1CCCCCCC1)[C@H]1C(=O)O[C@H](c3ccccc3)[C@H](c3ccccc3)N1[C@@H]2c1ccccc1OCCO,1.42,-1.61,0.487,1.79,1.22,0.265,0.906,2.36,1.62,1.49
Cc1ccc(S[C@]2(C(=O)NCc3ccccc3)CC(=O)N(Cc3ccccc3)[C@@H]2c2ccc(CO)cc2)cc1,1.42,-2.1,-0.934,-0.344,-0.195,-0.0395,-0.0977,-0.364,1.2,-0.593
C=CCC(OC(C)=O)[C@@H]1[C@@H](N(Cc2ccc(-c3ccccc3)cc2)C(=O)Cc2ccc(OC)cc2)c2cc(OCCCO)ccc2N1C(=O)c1ccc2ccccc2n1 (stereo not given in full),-0.844,-0.36,-0.259,0.143,1.01,0.0259,-0.0553,-0.0544,0.589,0.819
O=C1O[C@@H](c2ccccc2)[C@@H](c2ccccc2)N2[C@@H](c3ccc(O)cc3)[C@]3(C(=O)Nc4ccc(C#CC5=CCCCC5)cc43)[C@@H](C(=O)O)[C@H]12,0.2,0.0664,0.0765,2.02,0.999,-0.0077,0.123,0.413,1.55,1.17
C[C@]1(C(=O)NCc2ccccc2)c2ccccc2C(=O)N(Cc2ccc(OC(F)(F)F)cc2)[C@H]1c1ccc(CO)cc1,1.39,0.0711,-0.579,-0.119,0.122,-0.0882,-0.304,-0.381,0.696,-0.141
CC(C)(C)N1CC=CC23O[C@@H]4/C=C\CCCOC(=O)C4[C@H]2C(=O)N(CCO)[C@@H]3C1=O (stereo not given in full),-0.365,-0.95,-0.679,-0.0083,0.443,-0.18,0.0121,-0.261,-0.231,-0.709
CCOC(=O)C1=CCC(c2ccc(C#N)cc2)N(S(=O)(=O)c2ccc(C)cc2)C1 (stereo not given),-0.437,-2.66,0.47,2.02,0.536,-0.117,0.109,-0.557,0.479,2.25
COc1cc2c(cc1O)C(C)N(Cc1cccc(OC(F)(F)F)c1)CC2 (stereo not given),1.37,-0.815,-0.442,0.854,0.938,-0.0445,0.0326,0.582,1.67,0.514
COCC1=C2[C@@H](CCc3ccccc3)OB(O)C[C@@H]2[C@@H]2C(=O)N(Cc3ccccc3)C(=O)[C@@H]2C1,-0.0734,-0.895,0.0192,-0.222,-0.112,-0.0242,-0.214,0.362,-0.448,1.19
